{"source": "PubChem BioAssay (EPA / NIEHS)", "note": "Where “and” joins values, the source holds several entries; their conditions need not be identical. Equal entries are not always repeated. Calls of active or inactive are those of the source. How the source made its calls: active means hit-call score of the fitted dose curve at least 0.9, where 1 is the maximum; inactive means score below 0.9.", "data": [{"read-out": "Cytochrome P450 3A7 (Homo sapiens) (UniProt P24462)", "experiment": "LTEA_HepaRG_CYP3A7: Life Technologies and Expression Analysis (LTEA) Assay for CYP3A7 using HepaRG (AID 2283492)", "conditions": "mRNA level, 48 h; actives raise or lower the signal", "protocol": "LTEA_HepaRG is a cell based, multiplexed-readout assay that uses HepaRG, a human liver cell line, with measurements taken at 48 hours after chemical dosing on a 96-well plate.LTEA_HepaRG_CYP3A7 is one of 102 assay component(s) measured in the LTEA HepaRG cell culture assay. It is a marker of NR mediated metabolism/Undifferentiated hepatocyte.Data from the assay component LTEA_HepaRG_CYP3A7 was analyzed into 1 endpoint. This assay endpoint, LTEA_HepaRG_CYP3A7, was analyzed with bidirectional fitting relative to DMSO as the negative control and baseline of activity. Using a type of inducible reporter, measures of mRNA induction for gain or loss-of-signal activity can be used to understand regulation of transcription factor activity. To generalize the intended target to other relatable targets, this assay endpoint is annotated to the cyp intended target family, where the subfamily is xenobiotic metabolism.\nA total of 1060 chemcials from the ToxCast library were tested in eight-point concentration-response experiments. Cell culture and cytotoxicity assays were conducted at Thermo Fisher Scientific's Custom Services facility (Madison, WI). A single lot of human HepaRG cells (Thermo Fisher Scientific, Frederick, MD) was used for the cell culture experiments. 96-well format collagen type I coated plates of human HepaRG cells were prepared using established methods. Briefly, cryopreserved HepaRG cells were thawed, plated at a density of approximately 100,000 cells/well in HepaRG Thaw, Plate, and General Purpose media (HPRG770, Thermo Fisher Scientific), and incubated for 48 hours. 0.5% DMSO was selected as vehicle control to balance the requisite need of DMSO in HepaRG cultures to maintain differentiation (for example, baseline metabolism, proportions of hepatocytes vs. cholangiocytes), while enabling further hepatic receptor pathway activation (for example, PXR and CAR) in response to chemical exposure. 48 hours after plating, the culture medium was replaced with HepaRG Serum-Free Incudtion Media. Cells were exposed to each test chemical in duplicate and maintained in CO2 incubators for another 48 hours. Chemical plates were thawed to room temperature and 200x concentrations of treatment groups were prepared. 8-point conentration-reponse curves were made with the highest exposure at 100 uM, followed by half-log dilutions, all in 0.5% DMSO. Each test plate contained variouse controls, induction positive controls (1mM phenobarbital), cytotoxicity positive controls ([…] aflatoxin B1), vehicle controls (0.5% DMSO), and total lysis controls (0.5% DMSO). Cell morphology images were taken using an Essen IncuCyte FLR automated microscope, with six 96-well plates imaged in about 24 minutes. Images were captured and exported and JPEG files. Spent culture media was transfered to black-well plates for the LDH assay, and remaining media was sorted at -80 C for later use. Cells were treated with RLT buffer and frozen until shipped for gene expression analysis. Total RNA was isolated from the cell suspension in 75 uL of Buffer RLT (Qiagen, Germantown, MD 20874) by Quintiles/Expression Analysis (Durham, NC) using a custom isolation procedure. Total RNA from each plate well was transferred to a preamplification plate. Fluidigm's 96.96 Dynamic ArrayTM (Fluidigm, Amsterdam, the Netherlands) technology was used for gene expression analyses by quantitative reverse transcription polymerase chain reaction (qRT-PCR, performed by Quintiles/Expression Analysis, Durham, NC)89. Standard TaqManTM Assays (Applied Biosystems/ThermoFisher Scientific, Foster City, CA) were used to assess the expression of 93 genes selected based on their selectivity and sensitivity to important hepatic receptors known to be modulated by environmental chemicals; importance in human hepatocyte functionality; and hepatotoxicity. […]", "values": [{"smiles": "CC1(C)C(C=C(Cl)Cl)C1C(=O)OC(C#N)c1ccc(F)c(Oc2ccccc2)c1", "note": "(stereo not given)", "outcome": "inactive"}, {"smiles": "CC[C@H](C)[C@H]1O[C@]2(C=C[C@@H]1C)C[C@@H]1C[C@@H](C/C=C(\\C)[C@@H](O[C@H]3C[C@H](OC)[C@@H](O[C@H]4C[C@H](OC)[C@@H](O)[C@H](C)O4)[C@H](C)O3)[C@@H](C)/C=C/C=C3\\CO[C@@H]4[C@H](O)C(C)=C[C@@H](C(=O)O1)[C@]34O)O2", "note": "(tested in a mixture with another compound)", "outcome": "inactive"}, {"smiles": "CCc1ccc(C(=O)NN(C(=O)c2cc(C)cc(C)c2)C(C)(C)C)cc1", "AC50": "12.1 µM (active)"}, {"smiles": "CC(C)N(C(=O)COc1nnc(C(F)(F)F)s1)c1ccc(F)cc1", "outcome": "inactive"}, {"smiles": "O=C(O)COc1ccc(Cl)cc1Cl", "AC50": "27.7 µM (active)"}, {"smiles": "CNC(=O)CSP(=S)(OC)OC", "outcome": "inactive"}, {"smiles": "COP(=S)(OC)Oc1ccc([N+](=O)[O-])cc1", "outcome": "inactive"}, {"smiles": "CCC(C)Nc1c([N+](=O)[O-])cc(C(C)(C)C)cc1[N+](=O)[O-]", "note": "(stereo not given)", "outcome": "inactive"}, {"smiles": "CNC(=O)Oc1cccc(N=CN(C)C)c1", "outcome": "inactive"}, {"smiles": "CN1CSC(=S)N(C)C1", "outcome": "inactive"}, {"smiles": "C[C@H]1[C@H](c2ccc(Cl)cc2)SC(=O)N1C(=O)NC1CCCCC1", "AC50": "61.6 µM (active)"}, {"smiles": "CCOCN(C(=O)CCl)c1c(C)cccc1CC", "AC50": "86.2 µM (active)"}, {"smiles": "O=S1OCC2C(CO1)C1(Cl)C(Cl)=C(Cl)C2(Cl)C1(Cl)Cl", "note": "(stereo not given)", "AC50": "50 µM (active)"}, {"smiles": "CNC(=O)/C=C(\\C)OP(=O)(OC)OC", "outcome": "inactive"}, {"smiles": "CCC(C)(C)C(=O)OC1=C(c2ccc(Cl)cc2Cl)C(=O)OC12CCCCC2", "AC50": "25.5 µM (active)"}, {"smiles": "Clc1ccccc1-c1nnc(-c2ccccc2Cl)nn1", "AC50": "6.87 µM (active)"}, {"smiles": "N#CN", "outcome": "inactive"}, {"smiles": "ClC1C(Cl)C(Cl)C(Cl)C(Cl)C1Cl", "note": "(stereo not given)", "outcome": "inactive"}, {"smiles": "O=C(Nc1ccccc1)Nc1cnns1", "AC50": "50 µM (active)"}, {"smiles": "CNC(=O)Oc1ccccc1OC(C)C", "AC50": "1.52 µM (active)"}, {"smiles": "CCN(CC)C(=O)SCc1ccc(Cl)cc1", "outcome": "inactive"}, {"smiles": "Cc1[nH]c(=O)n(C(C)(C)C)c(=O)c1Cl", "outcome": "inactive"}, {"smiles": "CC1(c2ccc(Oc3ccccc3)cc2)OC(=O)N(Nc2ccccc2)C1=O", "note": "(stereo not given)", "AC50": "24.8 µM (active)"}, {"smiles": "C#CCN1C(=O)COc2cc(F)c(N3C(=O)C4=C(CCCC4)C3=O)cc21", "AC50": "0.97 µM (active)"}, {"smiles": "O=C(O)C(F)(F)C(F)(F)C(F)(F)C(F)(F)C(F)(F)C(F)(F)C(F)(F)F", "AC50": "22.1 µM (active) and 9.92 µM (active)"}, {"smiles": "CCCN(CCC)c1c([N+](=O)[O-])cc(C(F)(F)F)cc1[N+](=O)[O-]", "outcome": "inactive"}, {"smiles": "O=[N+]([O-])/N=C1\\NCCN1Cc1ccc(Cl)nc1", "outcome": "inactive"}, {"smiles": "O=C1c2ccccc2C(=O)N1SC(Cl)(Cl)Cl", "outcome": "inactive"}, {"smiles": "O=[N+]([O-])c1c(Cl)c(Cl)c(Cl)c(Cl)c1Cl", "outcome": "inactive"}, {"smiles": "COc1nn(CSP(=S)(OC)OC)c(=O)s1", "outcome": "inactive"}, {"smiles": "COP(=O)(OC)OC=C(Cl)Cl", "outcome": "inactive"}, {"smiles": "O=C(NC(=O)c1c(F)cccc1F)Nc1ccc(OC(F)(F)C(F)OC(F)(F)F)c(Cl)c1", "note": "(stereo not given)", "outcome": "inactive"}, {"smiles": "CCC(C)(NC(=O)c1cc(Cl)c(C)c(Cl)c1)C(=O)CCl", "note": "(stereo not given)", "AC50": "82.1 µM (active)"}, {"smiles": "CCOC1Oc2ccc(OS(C)(=O)=O)cc2C1(C)C", "note": "(stereo not given)", "outcome": "inactive"}, {"smiles": "CC(C)OC(=O)Nc1cccc(Cl)c1", "outcome": "inactive"}, {"smiles": "N#Cc1c(Cl)c(Cl)c(Cl)c(C#N)c1Cl", "AC50": "50 µM (active)"}, {"smiles": "Oc1ccc(Cl)cc1Cc1ccccc1", "outcome": "inactive"}, {"smiles": "CCCN(CCOc1c(Cl)cc(Cl)cc1Cl)C(=O)n1ccnc1", "AC50": "32.4 µM (active)"}, {"smiles": "Oc1cc(Cl)ccc1Oc1ccc(Cl)cc1Cl", "outcome": "inactive"}, {"smiles": "OCCOc1ccccc1", "outcome": "inactive"}]}]}
